# Counter-ions that a name gives are not always drawn. Values without a mark were called inactive.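 Rule for the calls: active = AUC significantly below DMSO controls by Student t-fit with adjusted P under 0.01; inactive = not significantly reduced.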
# Test system: Haemophilus parainfluenzae
# Assay: growth AUC normalised to DMSO control (fraction of control); higher = less growth inhibition, active = hit call of the paper
# Details: 20 µM
# Summary of the method: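 For the AUC endpoint, growth curves were integrated by the trapezoidal rule up to the exponential-to-stationary transition and normalised to DMSO controls on the same plate. The curves came from OD578 readings taken hourly for 24 h, in three biological replicates. Pathogens had been passaged anaerobically twice and inoculated at an OD578 of 0.01 into pre-reduced mGAM plates carrying 20 μM compound and 1% DMSO, sealed with breathable membranes. Medium for Haemophilus parainfluenzae also contained hemin and NAD.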
row,SMILES,growth AUC normalised to DMSO control
1,COc1ccccc1N1CCN(CCCCNC(=O)c2ccc3ccccc3c2)CC1,0.997
2,COc1ccc2c(c1)c(CC(=O)O)c(C)n2C(=O)c1ccc(Cl)cc1 [Indomethacin],0.975
3,O=C(Cn1ccnc1[N+](=O)[O-])NCCO [Etanidazole],0.929
4,COc1ccc(CC(C)NCC(O)c2ccc(O)c(NC=O)c2)cc1 (stereo unspecified) [Formoterol fumarate],1.09
5,CN(C)CC/C=C1/c2ccccc2COc2ccc(CC(=O)O)cc21 [Olopatadine hydrochloride],0.881
6,CCOC(=O)O[C@]1(C(=O)COC(=O)CC)CC[C@H]2[C@@H]3CCC4=CC(=O)C=C[C@]4(C)[C@H]3[C@@H](O)C[C@@]21C [Prednicarbate],1.16
7,CCC1=C(C)CN(C(=O)NCCc2ccc(S(=O)(=O)NC(=O)N[C@H]3CC[C@H](C)CC3)cc2)C1=O [Glimepiride],1.02
8,O=C1NCCN1CCN1CCC(c2cn(-c3ccc(F)cc3)c3ccc(Cl)cc23)CC1 [Sertindole],1
9,NC[C@@H]1O[C@@H](O[C@H]2[C@H](O)[C@@H](O[C@H]3O[C@H](CO)[C@@H](O)[C@H](N)[C@H]3O)[C@H](N)C[C@@H]2N)[C@@H](O)[C@H](O)[C@H]1O [Kanamycin A sulfate],0.976
10,CC(=O)N[C@@H](CC(=O)O)C(=O)N[C@@H](CCC(=O)O)C(=O)O [Spaglumic acid],1.04
11,CC1(C)S[C@@H]2[C@H](NC(=O)[C@H](N)c3ccc(O)cc3)C(=O)N2[C@H]1C(=O)O [Amoxicillin],0.0371 (active)
